# Laboratory results from PubChem BioAssay (Tox21).
# Unmarked numbers belong to inactive results. Calls of active or inactive are those of the source. The call rests on the fitted dose curve.
# Target: Acetylcholinesterase (Homo sapiens) (UniProt P22303)
# Experiment: Acetylcholinesterase (AChE) small molecule antagonists: enzyme-based qHTS assay (AID 1347397); further: nearly all actives have a fitted effect of over 55% in size
# Settings: Potency: AChE enzyme activity inhibition; outcome: AChE enzyme activity inhibition; series mostly up to 115 µM; activity change, negative = inhibition: at the top concentration
# Method in brief: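 Colorimetric DTNB read-out of thiocholine released from acetylthiocholine by recombinant human AChE (50 mU/mL as dispensed). Compounds were preincubated 30 min at RT before substrate/DTNB addition, with a 10 min RT reaction.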
# On the % scale 0 is the no-effect control and ±100 the full control effect; potency means the concentration at half of the fitted maximal effect.
# Sequence of Acetylcholinesterase (Homo sapiens) (P22303 whole entry, looked up): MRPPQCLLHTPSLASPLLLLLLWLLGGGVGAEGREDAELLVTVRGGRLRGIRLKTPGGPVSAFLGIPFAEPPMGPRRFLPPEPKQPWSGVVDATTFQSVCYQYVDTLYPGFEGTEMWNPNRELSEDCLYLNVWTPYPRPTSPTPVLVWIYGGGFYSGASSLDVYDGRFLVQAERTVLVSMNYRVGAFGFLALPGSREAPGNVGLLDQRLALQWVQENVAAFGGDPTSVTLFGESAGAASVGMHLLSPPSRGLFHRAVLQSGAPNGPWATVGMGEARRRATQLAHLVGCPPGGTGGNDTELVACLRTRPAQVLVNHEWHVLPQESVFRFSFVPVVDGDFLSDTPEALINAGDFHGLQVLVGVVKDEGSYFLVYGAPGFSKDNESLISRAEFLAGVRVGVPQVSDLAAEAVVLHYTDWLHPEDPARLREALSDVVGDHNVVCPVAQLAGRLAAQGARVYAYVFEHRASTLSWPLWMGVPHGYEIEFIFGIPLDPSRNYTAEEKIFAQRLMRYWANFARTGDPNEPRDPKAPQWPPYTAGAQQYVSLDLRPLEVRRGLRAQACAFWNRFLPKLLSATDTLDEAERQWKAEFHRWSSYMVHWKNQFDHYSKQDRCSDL
Compound,"activity change, negative = inhibition",Potency
C=C(C)C(=O)OCCOCC,0.0169%,
CCCCCCCCCCCCCC(=O)OCC(O)CO (stereo not drawn),1.94%,
O=C[C@H](O)[C@@H](O)[C@H](O)[C@H](O)CO,0.812%,
NC1CCN(c2nc3c(cc2F)c(=O)c(C(=O)O)cn3-c2ccc(F)cc2F)C1 (stereo not drawn),-0.239% [at 53 µM],
CCN(CC)CCCC(C)Nc1ccnc2cc(Cl)ccc12 (stereo not drawn),-3.67% [at 10.5 µM],
C=CCON/C(CCC)=C1\C(=O)CC(C)(C)C(C(=O)OC)=C1O,1.4%,
CCCCN,0.923% [at 53 µM],
CN1CCCC(n2nc(Cc3ccc(Cl)cc3)c3ccccc3c2=O)CC1 (stereo not drawn),,27.5 µM (active)
CNC(=S)NC,-0.541%,
COC(=O)CCSCCC(=O)OC,0.481%,
CCCCCOC(=O)CCCC,-1.15%,
CCOC(=O)[C@@](C)(N)Cc1ccc(O)c(O)c1,2.92% [at 53 µM],
Cc1cnc(NS(=O)(=O)c2ccc(N)cc2)nc1,-0.135% [at 53 µM],
CCCCOc1ccc(CC(=O)NO)cc1,3.06% [at 53 µM],
C=CCCCCCCCCCCC,0.273% [at 10.5 µM],
Clc1cc(Cl)c2c(c1)N=C1CCCCCN1C2,,0.871 µM (active)
CC(=O)C1CCCCC1=O (stereo not drawn),-0.126%,
Cc1cccc(N(C)C(=S)Oc2ccc3c(c2)CCC3)c1,-3.46% [at 53 µM],
COc1ccccc1NC(=O)c1cc2ccccc2cc1O,-11.4%,
CC(C)(C)c1ccc(OCC2CO2)cc1 (stereo not drawn),-0.137%,
O=C(Nc1ccc(Cl)cc1)Nc1ccc(Cl)c(C(F)(F)F)c1,-3.44% [at 53 µM],
CCC(C)(C)C1CCC(=O)CC1,-0.701%,
COC(=O)[C@]1(C)CCC[C@@]2(C)[C@H]1CC=C1C=C(C(C)C)CC[C@@H]12,-6.74%,
